The source of these data is the supplement of paper PMC10933113.

Each structure is given as a SMILES string. Counter-ions that a name gives are not always drawn. ± gives the uncertainty stated by the source.

In this experiment the test system is THP-1. As to the kind of experiment: CD54 surface expression induction over DMSO control (% over DMSO); higher = stronger dendritic cell activation. To be noted: exposure time: 24 h. As for the experimental part: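 hCLAT-like CD54 and CD86 surface expression on THP1 cells after 24 h exposure at a single concentration (highest non-cytotoxic concentration, or 100-200 µM if not cytotoxic). Flow cytometry (iQue) was run on 5,000 live cells.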
As to `CCCCCCCCCCCCOCCO` [2-(Dodecyloxy)ethanol] (200 µM), the “CD54 surface expression induction” value came out at 34.2 ± 20.
For `Cc1occc1S` [2-Methyl-3-furanthiol] (200 µM), the “CD54 surface expression induction” value came out at 36.6 ± 1.1.
The figure for `O=C(O)CCCCCCCCC(=O)O` [Decanedioic acid] (200 µM) is -0.56 ± 5.1; for `COC(=O)CCCCCCCC(=O)OC` [Dimethyl nonanedioate] (200 µM) it is -1.14 ± 2.1; for `CCC(=O)C=Cc1ccc(OC)cc1` [1-(4-Methoxyphenyl)-1-pentene-3-one] (200 µM) it is -15.2 ± 1.7.
In the case of `CC(C)=CCOc1ccc(/C=C/C(=O)c2ccc(OCC=C(C)C)cc2OCC(=O)O)cc1` [Sofalcone] (100 µM) it was -27.7 ± 3.9.
On to `O=CC(=O)c1ccccc1` [Phenyl glyoxal] (100 µM), for which the “CD54 surface expression induction” value was -5.43 ± 7.7.
In the case of `CCN(CC)c1ccc(C(=O)c2ccccc2C(=O)O)c(O)c1` [2-[4-(Diethylamino)-2-hydroxybenzoyl]benzoic acid] (10 µM) it was -5.88 ± 5.
In the case of `O=C(O)c1cc(O)c2ccccc2c1O` [1,4-dihydroxy-2-naphthoic acid*] (10 µM) it was 374 ± 47; in that of `O=C(O)c1cn(C2CC2)c2cc(N3CCNCC3)c(F)cc2c1=O` [Ciprofloxacin] (100 µM), -14.9 ± 5.8.
The figure for `O=[N+]([O-])c1cc(Cl)c(Cl)c(Cl)c1Cl` [2,3,4,5-Tetrachloronitrobenzene] (10 µM) is -4.73 ± 2.7.
Take `CC[C@@]1(O)C(=O)OCc2c1cc1n(c2=O)Cc2c-1nc1ccccc1c2/C=N/OC(C)(C)C` [Gimatecan] (10 µM): the “CD54 surface expression induction” value was -15.7 ± 5.
The figure for `O=C(Nc1ccccc1)c1cc([N+](=O)[O-])ccc1Cl` [2-Chloro-5-nitro-N-phenylbenzamide] (200 µM) is 4.72 ± 3.4; for `C=C1CC[C@H](O)C/C1=C/C=C1\CCC[C@]2(C)[C@@H]([C@H](C)/C=C/[C@H](C)C(C)C)CC[C@@H]12` [Ergocalciferol*] (100 µM) it is 108 ± 7.2; for `CC(O)C#CC(C)O` (stereo not given) [Hex-3-yne-2,5-diol] (10 µM) it is 6.05 ± 3.8.
In the case of `CC(C)C[C@H](NC(=O)[C@H](Cc1ccccc1)NC(=O)c1cnccn1)B(O)O` [Bortezomib] (10 µM) it was 28.8 ± 9.9; in that of `O=c1cc(-c2ccccc2)oc2ccccc12` [Flavone] (200 µM), 62.9 ± 14.
The figure for `COc1cc(/C=C2\CCC/C(=C\c3ccc(O)c(OC)c3)C2=O)ccc1O` [Cyclovalone] (10 µM) is -1.01 ± 3.
In the case of `C=CC(=O)OCCOC(=O)CCC(=O)O` [4-[2-(Acryloyloxy)ethoxy]-4-oxobutanoic acid] (200 µM), the “CD54 surface expression induction” value was -1.6 ± 8.8.
In the case of `CC(C)(C)OC(=O)c1ccc(O)cc1` [tert-Butyl 4-hydroxybenzoate] (100 µM) it was 1.75 ± 0.96.
The figure for `C/C=C1\C(=O)C[C@H]2[C@@H]3CCC4=CC(=O)CC[C@]4(C)[C@H]3CC[C@]12C` [Guggulsterone Z] (100 µM) is -3.76 ± 3.3.
In the case of `CC(C)c1ccc2oc3nc(N)c(C(=O)O)cc3c(=O)c2c1` [Amlexanox] (100 µM) it was -5.95 ± 2.7; in that of `CC1=C(/C=C/C(C)=C/C=C/C(C)=C/C=O)C(C)(C)CCC1` [13-cis-Retinal (Vitamin A aldehyde)] (100 µM), 188 ± 9.3.
As for `CC(C)CCCCCCCOC(=O)c1ccc(C(=O)OCCCCCCCC(C)C)c(C(=O)OCCCCCCCC(C)C)c1` [Triisodecyl trimellitate] (163 µM), the “CD54 surface expression induction” value amounted to 10.7 ± 46.
In the case of `O=C1OC(OC(=O)c2cccnc2Nc2cccc(C(F)(F)F)c2)c2ccccc21` (stereo not given) [Talniflumate] (100 µM) it was 1.7 ± 0.62.
In the case of `CCCCCCCCCCCCCC[N+](C)(C)C` [Tetradonium bromide] (10 µM) it was 17.7 ± 3.4; in that of `Cc1c(C)n(Cc2ccccc2)c2ccc(C(=O)OCCN(C)C)cc12` [Indocate] (200 µM), 30.6 ± 5.
The figure for `CC(C)CC(NC(=O)OCC1c2ccccc2-c2ccccc21)C(=O)O` (stereo in doubt) [N-(9-Fluorenylmethoxycarbonyl)-L-leucine] (100 µM) is -11.5 ± 0.49; for `CC(C)(C)c1ccc(C(=O)CCCCl)cc1` [4'-Tert-butyl-4-chlorobutyrophenone] (100 µM) it is -1.36 ± 1.9.
Consider `CCc1oc2ccccc2c1C(=O)c1cc(I)c(O)c(I)c1` [Benziodarone] (100 µM), for which the “CD54 surface expression induction” value was -0.07 ± 0.74.
The figure for `CC(=O)Oc1ccc(C(c2ccc(OC(C)=O)cc2)c2ccccn2)cc1` [Bisacodyl] (100 µM) is -7.9 ± 29; for `C#CCN(C)CCCOc1ccc(Cl)cc1Cl` [Clorgyline hydrochloride] (100 µM) it is -7.99 ± 0.71; for `CCCCCCCCCCCC(=O)NCCCN(C)C` [N-[3-(Dimethylamino)propyl]dodecanamide] (200 µM) it is 14.4 ± 11.
The figure for `CCCCC1C(=O)N(c2ccccc2)N(c2ccc(O)cc2)C1=O` (stereo not given) [Oxyphenbutazone] (10 µM) is 2.37 ± 6.7.
The figure for `Cc1c2ccccc2c(C)c2c1ccc1ccccc12` [7,12-Dimethylbenzanthracene] (10 µM) is -22 ± 12; for `NC(=O)n1c(O)c(C(=O)c2cccs2)c2cc(Cl)ccc21` [Tenidap*] (200 µM) it is 157 ± 35.
On to `CCCCCCCC/C=C\CCCCCCCC(=O)N(C)CC(=O)O` [Oleyl sarcosine] (100 µM), for which the “CD54 surface expression induction” value was determined as 6.04 ± 0.79.
In the case of `COc1cc(C(C)(C)C)c(O)c(C(C)(C)C)c1` [2,6-Di-tert-butyl-4-methoxyphenol] (200 µM) it was 14.5 ± 0.32; in that of `Clc1nc(C(Cl)(Cl)Cl)c(Cl)c(Cl)c1Cl` [2,3,4,5-Tetrachloro-6-(trichloromethyl)pyridine] (10 µM), -4.98 ± 3.6.
The figure for `O=C(OCc1ccccc1)c1ccc(O)cc1` [Benzylparaben] (100 µM) is -6.45 ± 0.19.
